Data taken from PubChem BioAssay (NCATS).
Where “and” joins values, the source holds several entries; their conditions need not be identical. Equal values may be shown once. Results filed as inconclusive are left out. Entries that show only a call come without a potency. Where a structure was tested more than once in an assay, its records may differ in their call. Calls of active or inactive are those of the source. Unless noted, calls follow the shape of the dose curve; as a rule, active = well fitted curve in the direction sought with a large enough effect; inconclusive = small, poorly fitted or top-dose-only effect, or another doubt; inactive = no such curve, though single readings can be large; an effect the other way counts as inactive or inconclusive.

Tests used:
[1] = qHTS Screen of the MIPE 4.0 Collection Against Ewings Sarcoma (RDES) (AID 1259252); also: nearly all actives have a fitted effect of over 35% in size; also: potency is read from the fitted curve at half-maximal effect
How it was run: (§1)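 Viability screen: 48 h incubation at 37C, 95% humidity, 5% CO2 with serially titrated compound, followed by CellTiter-Glo readout.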

[2] = qHTS Screen of the MIPE 4.0 Collection Against Ewings Sarcoma (TC71) (AID 1259253); also: nearly all actives have a fitted effect of over 40% in size; also: potency is read from the fitted curve at half-maximal effect
How it was run: as §1

[3] = qHTS Screen of the MIPE 4.0 Collection Against Ewings Sarcoma (EW8) (AID 1259255); also: nearly all actives have a fitted effect of over 35% in size; also: potency is read from the fitted curve at half-maximal effect
How it was run: as §1

[4] = qHTS Screen of the MIPE 4.0 Collection Against Ewings Sarcoma (TC32) (AID 1259256); also: nearly all actives have a fitted effect of over 45% in size; also: potency is read from the fitted curve at half-maximal effect
How it was run: as §1

[5] = qHTS assay to identify small molecule inhibitors of chordoma cells - UCH-2 (AID 1259356)
[6] = P-glycoprotein substrates identified in KB-8-5-11 adenocarcinoma cell line, qHTS therapeutic library screen (AID 1346987); also: nearly all actives have a fitted effect of over 65% in size; also: potency is read from the fitted curve at half-maximal effect
How it was run: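 In this qHTS, P-gp-rich KB-8-5-11 cells received library compounds across a concentration range. Viability was quantified by luminescence after 72 h at 37 degree C.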

[7] = Natriuretic polypeptide receptor (hNpr1) antagonism - Pilot counterscreen GloSensor control cell line (AID 1347045; calls by dose curve)
How it was run: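 HEK293 cGMP-sensor cells; 2% GloSensor reagent 2 h RT; LOPAC compounds in 1:5 titrations 30-50 min; 50 uM SNP 20 min; luminescence pre-read and post-read.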

[8] = target: Atrial natriuretic peptide receptor 1 (Homo sapiens) (UniProt P16066); assay: Natriuretic polypeptide receptor (hNpr1) antagonism - Pilot screen (AID 1347049; calls by dose curve;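 also: agonist-evoked cGMP luminescence read 20 min after hNppA addition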)
How it was run: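 cGMP-sensor HEK293/hNpr1 cells, 1500/well, plated overnight at 37C. 2% GloSensor reagent, 2 h RT. Compound (23 nL pin transfer) 30 min RT, baseline luminescence pre-read. 0.1 nM hNppA, 20 min RT, post-read.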

[9] = target: Atrial natriuretic peptide receptor 2 (Homo sapiens) (UniProt P20594); assay: Natriuretic polypeptide receptor (hNpr2) antagonism - Pilot subtype selectivity assay (AID 1347050; calls by dose curve)
How it was run: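 Luminescence from a genetically encoded cGMP luciferase biosensor in hNpr2-expressing HEK293 cells is read before and 20 min after adding 1 nM hNppC. Test compounds, in interplate 1:5 titrations, are added 30-50 min ahead of the agonist.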

[10] = NS1 protein of Zika virus - qHTS assay to identify small molecule inhibitors in human HEK 293 cells (AID 1347053); also: nearly all actives have a fitted effect of over 55% in size; also: potency is read from the fitted curve at half-maximal effect
How it was run: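 Readout was TR-FRET using paired anti-NS1 antibodies after 24 h infection of HEK 293 cells with ZIKV MR766 (MOI = 0.5). Compound preceded virus by 1 h; reduced signal reflects lower NS1 expression.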

[11] = target: T1, Tyrosine-protein phosphatase non-receptor type substrate 1 (Homo sapiens) + Leukocyte surface antigen CD47 (Homo sapiens) (UniProt P78324+Q08722); assay: CD47-SIRPalpha protein protein interaction - LANCE assay qHTS validation (AID 1347057; active = well fitted curve in the direction sought with a large enough effect in the signal ratio, with a control signal flat, not every such curve was filed as active; the % refers to the signal ratio)
How it was run: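 Inhibition of soluble CD47/SIRPalpha ectodomain association by titrated compounds, measured as 665/615 nm time-resolved FRET ratio after sequential 30 min room-temperature incubations.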

[12] = target: T1, Tyrosine-protein phosphatase non-receptor type substrate 1 (Homo sapiens) + Leukocyte surface antigen CD47 (Homo sapiens); assay: CD47-SIRPalpha protein protein interaction - HTRF assay qHTS validation (AID 1347058; active = well fitted curve in the direction sought with a large enough effect in the signal ratio, not every such curve was filed as active; the % refers to the signal ratio)
How it was run: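 Soluble extracellular domains (6His-CD47, Avi-tag-biotinylated SIRPalpha) in PBS pH 7.4 with 0.05% IGEPAL CA-630. Compounds were preincubated 30 min at RT with CD47 and anti-His-Eu, then SIRPalpha and SAV-XL665 were added. TR-FRET 665/615 ratio.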

[13] = qHTS assay to identify small molecule inhibitors of chordoma cells - UCH-1 (AID 1259355); also: nearly all actives have a fitted effect of over 55% in size
How it was run: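 Screening used approved and investigational drugs in 15-point titration against 800 seeded cells per well. A fixed combination of auranofin with camptothecin, doxorubicin, rubitecan and topotecan followed compound addition, and growth was scored by CellTiter-Glo after 48hr.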

[14] = P-glycoprotein substrates identified in KB-3-1 adenocarcinoma cell line, qHTS therapeutic library screen (AID 1346986); conditions: outcome: dose series up to 44.5 µM unless noted; also: nearly all actives have a fitted effect of over 60% in size
How it was run: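 Viability by CellTiter-Glo after 72 h compound exposure at 37 degree C, 5% CO2. Cytotoxic call: curve class -1.1 to -2.4, maximum response >50%, AC50 < 10 uM, compared across KB-3-1 and P-gp-overexpressing KB-8-5-11.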

[15] = Identifying Small Molecule Inhibitors of Pancreatic Cancer Stem Cells (SN12C, Adherent) (AID 1259358);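 also: cell survival measured after 48 h of compound exposure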
How it was run: (§2)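 Monolayer and spheroid cultures are compared. Spheroids form over 14 days in stem cell medium on hydrogel-coated low-attachment plates, then are exposed to compound for 48 h before CellTiter-Glo luminescence.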

[16] = Identifying Small Molecule Inhibitors of Pancreatic Cancer Stem Cells (A278, Adherent) (AID 1259361);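 also: viability read after 48 h compound exposure; nearly all actives have a fitted effect of over 35% in size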
How it was run: as §2

[17] = Identifying Small Molecule Inhibitors of Pancreatic Cancer Stem Cells (Panc1, Adherent) (AID 1259362); conditions: Potency: viability;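 also: compound exposure lasted 48 h before the viability read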
How it was run: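 Adherent (2D) versus sphere (3D) formats; spheres generated 14 d in SCM beforehand. Compound transferred by pin tool after 4 h, 48 h incubation, CellTiter-Glo endpoint.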

[18] = outcome: at 44.5 µM (top of the series) unless noted

T1 sequence (P78324 whole entry, looked up, the tested form may be a part): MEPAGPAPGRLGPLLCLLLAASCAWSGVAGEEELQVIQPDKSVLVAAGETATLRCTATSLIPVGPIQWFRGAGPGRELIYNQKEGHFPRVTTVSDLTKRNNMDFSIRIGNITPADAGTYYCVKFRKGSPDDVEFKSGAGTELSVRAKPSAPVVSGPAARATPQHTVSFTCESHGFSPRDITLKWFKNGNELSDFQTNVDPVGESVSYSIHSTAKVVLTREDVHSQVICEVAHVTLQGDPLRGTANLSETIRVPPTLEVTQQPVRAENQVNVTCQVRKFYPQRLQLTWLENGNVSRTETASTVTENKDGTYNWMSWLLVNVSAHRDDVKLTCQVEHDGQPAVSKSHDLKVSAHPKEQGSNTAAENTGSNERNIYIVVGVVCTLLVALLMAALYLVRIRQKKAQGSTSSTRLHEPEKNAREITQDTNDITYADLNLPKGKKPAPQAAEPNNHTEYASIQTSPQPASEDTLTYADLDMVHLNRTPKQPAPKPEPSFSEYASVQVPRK
T1 sequence (Q08722 whole entry, looked up, the tested form may be a part): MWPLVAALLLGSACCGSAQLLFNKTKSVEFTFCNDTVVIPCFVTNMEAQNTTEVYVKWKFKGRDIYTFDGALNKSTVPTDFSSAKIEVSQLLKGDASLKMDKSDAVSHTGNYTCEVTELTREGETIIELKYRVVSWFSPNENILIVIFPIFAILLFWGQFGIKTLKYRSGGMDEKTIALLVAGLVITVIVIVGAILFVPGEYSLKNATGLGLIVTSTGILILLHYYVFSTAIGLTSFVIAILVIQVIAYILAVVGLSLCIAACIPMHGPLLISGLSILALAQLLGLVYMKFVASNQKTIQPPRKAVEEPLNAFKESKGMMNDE
Chain of Atrial natriuretic peptide receptor 1 (Homo sapiens) (P16066 whole entry, looked up): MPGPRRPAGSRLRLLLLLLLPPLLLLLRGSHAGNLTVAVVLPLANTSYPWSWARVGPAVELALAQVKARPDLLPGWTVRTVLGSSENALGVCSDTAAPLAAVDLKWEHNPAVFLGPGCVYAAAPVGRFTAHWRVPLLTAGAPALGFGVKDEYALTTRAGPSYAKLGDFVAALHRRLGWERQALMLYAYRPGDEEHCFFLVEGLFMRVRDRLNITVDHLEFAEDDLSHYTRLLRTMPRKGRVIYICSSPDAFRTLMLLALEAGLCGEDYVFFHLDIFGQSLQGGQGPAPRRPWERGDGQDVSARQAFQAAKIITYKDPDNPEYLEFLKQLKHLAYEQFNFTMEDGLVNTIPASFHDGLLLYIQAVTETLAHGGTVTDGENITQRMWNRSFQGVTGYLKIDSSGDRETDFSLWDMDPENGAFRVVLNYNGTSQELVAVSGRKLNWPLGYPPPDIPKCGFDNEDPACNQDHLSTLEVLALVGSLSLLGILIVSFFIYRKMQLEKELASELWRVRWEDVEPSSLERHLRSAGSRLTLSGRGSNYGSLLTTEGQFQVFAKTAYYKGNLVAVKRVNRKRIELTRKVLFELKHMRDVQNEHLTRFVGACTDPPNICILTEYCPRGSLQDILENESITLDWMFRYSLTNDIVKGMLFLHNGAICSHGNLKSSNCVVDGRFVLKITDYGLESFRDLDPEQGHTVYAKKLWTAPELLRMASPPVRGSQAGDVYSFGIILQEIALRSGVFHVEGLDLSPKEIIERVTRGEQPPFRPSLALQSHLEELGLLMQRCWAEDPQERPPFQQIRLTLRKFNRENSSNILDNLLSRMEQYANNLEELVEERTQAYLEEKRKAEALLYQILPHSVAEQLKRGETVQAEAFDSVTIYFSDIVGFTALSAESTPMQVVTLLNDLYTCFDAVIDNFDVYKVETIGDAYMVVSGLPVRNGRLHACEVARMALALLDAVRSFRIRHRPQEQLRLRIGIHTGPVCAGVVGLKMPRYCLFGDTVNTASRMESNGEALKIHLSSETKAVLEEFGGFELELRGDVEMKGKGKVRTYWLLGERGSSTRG
Chain of Atrial natriuretic peptide receptor 2 (Homo sapiens) (P20594 whole entry, looked up): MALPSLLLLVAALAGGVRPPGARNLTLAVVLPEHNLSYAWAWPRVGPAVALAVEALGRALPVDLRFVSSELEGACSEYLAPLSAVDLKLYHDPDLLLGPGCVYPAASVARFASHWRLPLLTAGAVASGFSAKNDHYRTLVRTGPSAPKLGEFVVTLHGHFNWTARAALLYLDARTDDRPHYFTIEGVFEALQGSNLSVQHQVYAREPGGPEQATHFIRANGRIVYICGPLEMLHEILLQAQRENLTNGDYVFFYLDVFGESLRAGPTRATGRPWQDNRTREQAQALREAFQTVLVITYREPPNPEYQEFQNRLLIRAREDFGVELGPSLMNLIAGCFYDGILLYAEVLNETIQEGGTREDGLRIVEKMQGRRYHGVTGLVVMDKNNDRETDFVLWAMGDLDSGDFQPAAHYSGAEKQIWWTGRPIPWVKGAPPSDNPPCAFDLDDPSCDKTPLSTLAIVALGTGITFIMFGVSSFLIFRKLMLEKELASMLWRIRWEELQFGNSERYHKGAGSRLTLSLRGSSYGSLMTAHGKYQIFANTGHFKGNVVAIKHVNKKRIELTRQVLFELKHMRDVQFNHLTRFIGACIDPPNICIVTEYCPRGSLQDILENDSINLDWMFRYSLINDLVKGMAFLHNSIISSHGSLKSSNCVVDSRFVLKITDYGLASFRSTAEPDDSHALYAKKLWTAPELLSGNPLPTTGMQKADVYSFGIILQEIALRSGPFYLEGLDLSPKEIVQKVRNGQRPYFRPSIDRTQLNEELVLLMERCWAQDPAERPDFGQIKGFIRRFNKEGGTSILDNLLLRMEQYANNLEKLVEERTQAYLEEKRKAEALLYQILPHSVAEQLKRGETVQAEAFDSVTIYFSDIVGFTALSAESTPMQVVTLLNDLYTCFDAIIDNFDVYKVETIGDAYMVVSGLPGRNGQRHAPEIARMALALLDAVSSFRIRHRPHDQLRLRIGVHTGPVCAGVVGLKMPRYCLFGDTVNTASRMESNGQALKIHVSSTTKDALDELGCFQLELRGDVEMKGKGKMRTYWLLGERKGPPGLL

SMILES	Potency [1]	Potency [2]	Potency [3]	Potency [4]	outcome [5]	Potency [6, 18]	Potency [7]	Potency [8]	Potency [9]	Potency [10]	outcome [11]	outcome [12]	Potency [13]	outcome [14]	Potency [15]	IC50 (viability decrease) [16]	Potency [17]	outcome ([6]; KB-8-5-11 (P-gp overexpressing) viability, CellTiter-Glo, 72 h, at 44.5 µM (top of the series))	outcome [6, 18]
NS(=O)(=O)c1cc2c(cc1Cl)NCNS2(=O)=O	inactive	inactive	inactive	inactive	inactive	inactive	inactive	inactive	inactive	inactive	inactive	inactive	–	–	–	–	–	–	–
COc1cc2c(c(OC)c1OC)-c1ccc(OC)c(=O)cc1[C@@H](NC(C)=O)CC2	inactive	inactive	inactive	–	inactive	23.1 µM (active) and 132 nM (active)	–	inactive	–	inactive	inactive	–	–	–	–	–	–	–	–
COc1ccc2[nH]cc(CCNC(C)=O)c2c1	1.18 µM (active)	1.05 µM (active)	2.96 µM (active)	–	inactive	inactive	–	inactive	inactive	inactive	inactive	inactive	–	–	–	–	–	–	–
COC(=O)Nc1nc2ccc(C(=O)c3cccs3)cc2[nH]1	0.0037 µM (active)	0.0118 µM (active)	0.0047 µM (active)	–	inactive	6.6 nM (active) and 326 nM (active)	inactive	inactive	–	235 nM (active) and inactive	inactive	–	–	–	–	–	–	–	–
CC1(C)O[C@H]2CC(=O)OC[C@]23[C@H]2CC[C@@]4(C)[C@H](c5ccoc5)OC(=O)[C@H]5O[C@]54[C@]2(C)C(=O)C[C@@H]13	inactive	inactive	inactive	–	inactive	inactive	–	–	–	inactive	–	–	inactive	inactive	–	–	–	–	–
Cc1ccccc1N1C(=O)c2cc(S(N)(=O)=O)c(Cl)cc2NC1C (stereo not drawn)	inactive	inactive	inactive	–	inactive	inactive	inactive	inactive	–	inactive	–	–	–	–	–	–	–	–	–
CC(C)C(=O)Nc1ccc([N+](=O)[O-])c(C(F)(F)F)c1	7.43 µM (active)	10.5 µM (active)	13.2 µM (active)	13.2 µM (active)	inactive	inactive	–	inactive	–	inactive	inactive	–	inactive	–	–	–	–	–	–
CC(C)(C)C(=O)Oc1ccc(S(=O)(=O)Nc2ccccc2C(=O)NCC(=O)O)cc1	inactive	inactive	inactive	–	inactive	inactive	–	–	–	inactive	inactive	inactive	inactive	inactive	–	–	–	–	–
COc1ccc(C2CNC(=O)C2)cc1OC1CCCC1 (stereo not drawn)	inactive	inactive	inactive	inactive	inactive	inactive	inactive	inactive	inactive	inactive	inactive	inactive	inactive	–	–	–	–	–	–
CN(C)C(=N)N=C(N)N	inactive	inactive	inactive	inactive	inactive	–	–	–	–	inactive	–	–	inactive	inactive [setting not given]	inactive	inactive	inactive	inactive	inactive [setting not given]
O=c1c(O)c(-c2ccc(O)c(O)c2)oc2cc(O)cc(O)c12	10.5 µM (active)	18.7 µM (active)	13.2 µM (active)	20.9 µM (active)	inactive	inactive	–	inactive	inactive	inactive	–	–	inactive	–	–	29.6 µM (active)	–	–	–
C[C@](N)(Cc1ccc(O)c(O)c1)C(=O)O	inactive	inactive	inactive	–	inactive	inactive	inactive	inactive	–	inactive	inactive	inactive	inactive	–	–	–	–	–	–
CC(COc1ccccc1)N(CCCl)Cc1ccccc1 (stereo not drawn)	inactive	inactive	inactive	–	inactive	–	inactive	inactive	–	inactive	–	–	inactive	–	–	–	–	–	–
N[C@@H](Cc1c[nH]c2ccc(O)cc12)C(=O)O	inactive	inactive	inactive	–	inactive	inactive	–	inactive	inactive	inactive	inactive	inactive	inactive	–	–	–	–	–	–
Cc1ccc(-c2cc(C(F)(F)F)nn2-c2ccc(S(N)(=O)=O)cc2)cc1	4.18 µM (active)	13.2 µM (active)	20.9 µM (active)	–	inactive	–	–	–	–	inactive	inactive	–	inactive	inactive	–	–	–	–	–
CC1(CN2CCC(n3c(=O)[nH]c4ccccc43)CC2)OCc2ccccc2-n2cccc21 (stereo not drawn)	16.6 µM (active)	16.6 µM (active)	14.8 µM (active)	–	inactive	inactive	–	–	–	inactive	–	–	inactive	–	inactive	–	–	–	–
